According to PubChem BioAssay AID488846 (National Center for Advancing Translational Sciences (NCATS), 2010):
Values without a mark were called inactive. Calls come from the whole dose curve; as a rule, active = well fitted curve in the direction sought with a large enough effect; inactive = no such curve, though single readings can be large or run the other way.

Target: Alpha-galactosidase A (Homo sapiens) (UniProt P06280)
Assay: qHTS Assay for Inhibitors and Activators of N370S glucocerebrosidase as a Potential Chaperone Treatment of Gaucher Disease: Alpha-Galactosidase Counterscreen for Probe SAR
Conditions: purified human alpha-galactosidase, 4-MU-alpha-Gal fluorescence
Source text: NIH Chemical Genomics Center [NCGC] NIH Molecular Libraries Probe Production Centers Network [MLPCN] MLPCN Grant: MH086442-01 Assay Submitter (PI): Wei Zheng Glucocerebrosidase (GC) catalyzes the hydrolysis of beta-glucocerebroside to glucose and ceramide in lysosomes. Mutations in the glucocerebrosidase gene result in Gaucher disease, an autosomal recessive lysosomal storage disorder. Many of the mutations encountered in patients with Gaucher disease are missense alterations that may cause misfolding, decreased stability and/or mistrafficking of this lysosomal protein. […] These inhibitors include iminosugar analogs and three non-iminosugar inhibitors identified from a previous HTS of 62,000 compounds with the wild type recombinant enzyme. However, the enhancement of enzyme activity by the chaperone action of an enzyme inhibitor must be balanced against the direct inhibition of the enzyme. An enzyme activator could also function as a chaperone by binding to the enzyme and helping to correct its misfolding and mistrafficking. While activators for GC have not yet been identified, they may have better therapeutic potential than inhibitors. Therefore the discovery and development of chemical activators may provide a new strategy for the chaperone therapy. To characterize compound selectivity, selected hits from the primary screen were screened against purified alpha-galactosidase, a related sugar hydrolase. Alpha-galactosidase is a homodimeric glycoprotein that hydrolyzes the terminal alpha-galactosyl moieties from glycolipids and glycoproteins.
NCGC Assay Protocol Summary: This is a fluorogenic enzyme assay with 4-Methylumbelliferyl alpha-D-galactopyranoside as the substrate and human […] as the enzyme preparation. Upon the hydrolysis of this fluorogenic substrate, the resulting product, […]. 4-Methyllumbelliferone, can be excited at 365 nm and emits at 440 nm. This fluorescence which can be detected by a standard fluorescence plate reader. Data were normalized to the controls for basal activity (without enzyme) and 100% activity (with enzyme). In the AC50 values were determined from concentration-response data modeled with the standard Hill equation. Assay buffer: 50 mM citric acid (titrated with potassium phosphate to pH 4.5), 0.005% Tween-20, pH 4.5. (pH 4.5 is an optimal condition for this enzyme assay) 1536-well assay protocol for the human alpha-galactosidase: (1) Add 2 ul/well of enzyme (12 nM final) (2) Add 23 nL compounds in DMSO solution. The final titration was 0.7 nM to 77 uM. (3) Add 1 ul of substrate ([…]) (4) Incubate at room temperature for 20 min. (5) Add 2 ul stop solution (1M NaOH and 1M Glycine mixture, pH 10) (6) Detect the assay plate in a ViewLux plate reader (PerkinElmer) with Ex=365 nm and Em=440nm.

Sequence of Alpha-galactosidase A (Homo sapiens) (P06280 whole entry, looked up): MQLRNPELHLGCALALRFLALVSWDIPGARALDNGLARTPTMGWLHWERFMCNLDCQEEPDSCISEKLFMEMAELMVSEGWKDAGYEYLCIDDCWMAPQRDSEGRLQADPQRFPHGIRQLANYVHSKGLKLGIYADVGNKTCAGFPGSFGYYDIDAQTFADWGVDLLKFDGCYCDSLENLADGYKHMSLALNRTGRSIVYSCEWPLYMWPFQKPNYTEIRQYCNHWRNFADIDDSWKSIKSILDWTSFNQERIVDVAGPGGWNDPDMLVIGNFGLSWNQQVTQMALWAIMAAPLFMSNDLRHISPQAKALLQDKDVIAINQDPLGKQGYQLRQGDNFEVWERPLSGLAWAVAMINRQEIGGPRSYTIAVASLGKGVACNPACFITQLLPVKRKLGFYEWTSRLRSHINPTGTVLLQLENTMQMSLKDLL

| Compound | max response [%] |
| --- | --- |
| O=C(NC1CCCCC1)c1cnn2c1NC(=C1CC1)C=C2C(F)F | -4.62 |
| O=C(Nc1ccccc1Sc1ccccc1)c1cnn2c1NC(=C1CC1)C=C2C(F)F | -8.53 |
| C#Cc1ccc(NC(=O)c2cnn3c(C)cc(C)nc23)cc1 | -7.39 |
| O=C(Nc1ccccc1Sc1ccccc1)c1cnn2c1NC(=C1CC1)C=C2C(F)(F)F | -8.17 |
| O=C(Nc1ccc2c(c1)CCC2)c1cnn2c1NC(=C1CC1)C=C2C(F)F | -2.77 |
| C=C1C=C(C(F)F)n2ncc(C(=O)Nc3ccc(C(C)CC)cc3)c2N1 (stereo unspecified) | -7.63 |
